# Source: PubChem BioAssay AID372 (MTDP, 2006)
# Among all 100,000 compounds or so, about 770 (0.77%) were called active. For the sample, actives were picked, then their nearest neighbours and some compounds at random. Values without a mark were called inactive. No stated cut-off is given here; in the data, active means inhibition above about 50%; inactive means the rest.
# Target: Gag-Pol polyprotein (Human immunodeficiency virus type 1 group M subtype B (isolate HXB2)) (UniProt P04585)
# Assay: RNase H inhibition, HIV 1 Gag Pol polyprotein, FRET biochemical assay, screening (AID 372)
# Details: HIV-1 RT RNase H, FRET RNA/DNA substrate fluorescence; at 10 µM; active compounds read high
row,Compound,inhibition
1,CCOC(=O)c1c(C)oc2ccc(NS(=O)(=O)c3cc(C)ccc3C)cc12,22%
2,CCOC(=O)C(=Cc1cc(OC)c(O)c([N+](=O)[O-])c1)C(=O)OCC,5%
3,O=C(Nc1ccc(OCc2ccccc2)cc1)c1cccc2ccccc12,15%
4,COc1ccc(C)cc1NC(=O)C(=O)NCc1ccccc1,59% (active)
5,COc1ccc(-c2cc(C(F)(F)F)n3nc(C(=O)NC(C)C)c(Cl)c3n2)cc1OC,7%
6,COc1ccc(Cc2nc3ccccc3c(=O)n2/N=C/c2cccs2)cc1OC,23%
7,Cc1ccccc1/C=N/NC(=O)c1cc(O)cc(O)c1,2%
8,O=C(Nc1cccc2ccccc12)/C(=C/c1ccccc1)c1ccccc1,28%
9,Cc1ccc(N2C(=O)/C(=C/c3ccc(O)cc3)C(=O)NC2=S)cc1,6%
10,COc1ccc(N/C(C)=C/C(=O)ONC(=O)c2ccccc2)cc1,5%
11,O=C1c2cccc3ccc(Cl)c(c23)C(=O)N1O,90% (active)
12,CCOC(=O)C1=C(C)N=c2s/c(=C\c3ccc(-c4ccc(Cl)c(Cl)c4)o3)c(=O)n2C1c1ccc(OC)c(OC)c1 (centres undefined),9%
13,O=C(/C=C/c1ccco1)Nc1nc2ccc(Br)cc2s1,59% (active)
14,CC1CC(=O)C2=C(C1)OC(N)=C(C#N)C2c1ccc(C(F)(F)F)cc1 (centres undefined),2%
15,COc1ccc(C(=O)NC(=S)Nc2ccc(C)c(Cl)c2)cc1[N+](=O)[O-],5%
16,O=C1S/C(=C/c2cccc(Br)c2)C(=O)N1c1ccccc1,12%
17,O=C1NC(=Nc2cccc(O)c2)S/C1=C/C(Cl)=C/c1ccc([N+](=O)[O-])cc1,51% (active)
18,CCCCNCCCCCCOc1ccc(Cl)cc1Cl,10%
19,O=[N+]([O-])c1ccc(-c2nnc(-c3ccco3)o2)c(Cl)c1,8%
20,CCOC(=O)c1ccc(N2C(=N)S/C(=C\c3ccc(N4CCOCC4)cc3)C2=O)cc1,15%
21,O=C(/C=C/c1ccco1)Nc1ccc2nn(-c3ccccc3)nc2c1,24%
22,CC(C)c1ccccc1OCCCN1CCCC1,3%

row,Compound,inhibition
1,COc1ccc(C2CC(C(F)(F)F)n3nc(C(=O)Nc4cc(OC)c(Cl)cc4OC)c(Cl)c3N2)cc1 (centres undefined),14%
2,Cc1csc(N/N=C/c2c(F)cccc2Cl)n1,18%
3,CCc1ccc(C2Nc3ccccc3NC3=C2C(=O)CC(c2ccc(OC)cc2)C3)s1 (centres undefined),7%
4,COc1ccc2oc(=O)c(-c3csc(Nc4ccccc4Br)n3)cc2c1,8%
5,O=C(Nc1ccc(F)cc1F)c1cnn2c1NC(c1cccs1)CC2C(F)(F)F (centres undefined),5%
6,Nc1nnc(SCC(=O)Nc2ccccc2-c2ccccc2)s1,0%
7,CCc1ccc(C(=O)CSC2=C(C#N)C(c3ccc(Br)cc3)C(C(C)=O)=C(C)N2)cc1 (centres undefined),26%
8,CN(C)c1ccc(C(=O)N2CCN(c3ccc(F)cc3)CC2)cc1,13%
9,Cc1ccc(NC(=O)c2ccc3c(c2)C(=O)N(c2ccc([N+](=O)[O-])cc2)C3=O)cc1,17%
10,Cc1ccc(N=Cc2ccc(OC3CSC3)cc2)cc1C,8%
11,COc1ccccc1NC(=O)Nc1cccc2ccccc12,15%
12,CC1=C(C(=O)Nc2ccc(Br)cc2)C(c2ccccc2)NC(=O)N1 (centres undefined),18%
13,O=C(O)c1ccc(Oc2ccc3c(c2)C(=O)N(c2ccc([N+](=O)[O-])cc2)C3=O)cc1,3%
14,Cc1cc(C)nc(SCC(=O)N/N=C/c2c(Cl)cccc2Cl)n1,20%
15,N#CC1=C(N)OC2=C(C(=O)CC(c3ccccc3)C2)C1c1cccc(F)c1 (centres undefined),11%
16,O=C(N/N=C/c1ccc(OC(=O)c2ccc(Br)cc2)cc1)c1cccc([N+](=O)[O-])c1,50% (active)
17,O=C1C(=O)N(c2nccs2)C(c2ccccc2F)/C1=C(/O)c1ccc(Cl)cc1 (centres undefined),21%
18,Cc1ccc(C(=O)Nc2ccc(Cc3ccncc3)cc2)cc1[N+](=O)[O-],5%
19,COc1ccc(OC)c(/C=C/C(=O)c2c(-c3ccccc3)c3cc(Br)ccc3[nH]c2=O)c1,37%
20,CC/C(=C1\C(=O)N(c2nc3ccccc3s2)N=C1C(F)(F)F)N1CCCCC1,5%
21,O=C1/C(=C\c2ccc(O)cc2)SC(=S)N1Cc1ccccc1,46%
22,COc1ccc(C(=O)NC(CC(=O)O)c2ccccc2)cc1 (centres undefined),0%

row,Compound,inhibition
1,COc1ccc(I)cc1S(=O)(=O)Oc1cccc2ccc(C)nc12,25%
2,O=C(Nc1ccc(Cl)c(Cl)c1)OCCOc1cccc(Br)c1,44%
3,CCOc1ccc(NC(=O)c2c(NC(=O)c3ccco3)sc3c2CCCC3)cc1,4%
4,COc1ccc(C(=O)/C=C/c2ccc(-c3cc(Cl)ccc3Cl)o2)cc1,15%
5,COc1ccc(OCC(=O)N/N=C\c2cc(O)c(O)c(Br)c2)c(Br)c1,64% (active)
6,O=C(Nc1ccc(Br)cc1)C1C2/C=C\CCCCC21 (centres undefined),9%
7,O=C1C(=O)N(c2nc3ccccc3s2)C(c2ccccc2F)/C1=C(/O)c1ccccc1 (centres undefined),8%
8,N#C/C(=C/c1ccc(OCc2ccc(C(=O)O)cc2)cc1)C(=O)Nc1ccccc1,0%
9,O=C(c1ccc([N+](=O)[O-])cc1[N+](=O)[O-])N1CCN(C(c2ccccc2)c2ccccc2)CC1,2%
10,NC(N)=NS(=O)(=O)c1ccc(NC(=S)Nc2ccccc2)cc1,6%
11,Cc1cccc(-n2sc3c(c2=S)-c2ccccc2NC3(C)C)c1C,10%
12,CN(c1ccc(C(=O)Nc2cc(Cl)cc(Cl)c2)cc1)S(=O)(=O)c1ccccc1,8%
13,CCOC(=O)CC1(c2ccccc2)SC(NC(C)=O)=NN1C(C)=O (centres undefined),0%
14,COc1ccc(C(=O)NC(=S)Nc2ccc(S(=O)(=O)N=C(N)N)cc2)cc1,2%
15,CC(C)(C)N(Cc1ccccc1)C(=O)CCN1C(=O)/C(=C\c2cccs2)SC1=S,12%
16,COC(=O)C(=C/C(C)=C/c1ccco1)C(=O)OC,1%
17,O=C1C(Cl)=C(Cl)C(=O)N1c1cccc(C(F)(F)F)c1,6%
18,c1ccc(CNc2nc(-c3ccccc3)[n+](-c3ccccc3)s2)cc1,52% (active)
19,O=C(Nc1ccc(O)c(-c2nc3ccccc3o2)c1)c1ccc(F)cc1,6%
20,Cc1cc(C)c(NC(=O)COc2ccccc2[N+](=O)[O-])c(C)c1,5%
